Results as given in PubChem BioAssay AID1456 (Vanderbilt High Throughput Screening Facility, 2008).
About 4,100 (2.2%) of roughly 190,000 compounds were called active.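 How the source made its calls: active means thallium flux slope and its plate-corrected score both differing from the plate sample mean at a set confidence after two filtering rounds, in either direction; inactive means the rest.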 The sample as a whole holds a higher share of actives than the screen did.

The compounds below were run against Solute carrier family 12 member 5 (Homo sapiens) (UniProt Q9H2X9) (assay: KCC2 cotransporter modulators, thallium flux, primary screen, cell-based, HEK293 KCC2, FluoZin-2 fluorescence, MLSMR (AID 1456;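 further: slope of fluorescence scaled to starting intensity during 10 to 20 s after thallium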)). Conditions: KCC2 cells, thallium flux FluoZin-2 fluorescence; at 10 µM.
Solute carrier family 12 member 5 (Homo sapiens), sequence (Q9H2X9 whole entry, looked up): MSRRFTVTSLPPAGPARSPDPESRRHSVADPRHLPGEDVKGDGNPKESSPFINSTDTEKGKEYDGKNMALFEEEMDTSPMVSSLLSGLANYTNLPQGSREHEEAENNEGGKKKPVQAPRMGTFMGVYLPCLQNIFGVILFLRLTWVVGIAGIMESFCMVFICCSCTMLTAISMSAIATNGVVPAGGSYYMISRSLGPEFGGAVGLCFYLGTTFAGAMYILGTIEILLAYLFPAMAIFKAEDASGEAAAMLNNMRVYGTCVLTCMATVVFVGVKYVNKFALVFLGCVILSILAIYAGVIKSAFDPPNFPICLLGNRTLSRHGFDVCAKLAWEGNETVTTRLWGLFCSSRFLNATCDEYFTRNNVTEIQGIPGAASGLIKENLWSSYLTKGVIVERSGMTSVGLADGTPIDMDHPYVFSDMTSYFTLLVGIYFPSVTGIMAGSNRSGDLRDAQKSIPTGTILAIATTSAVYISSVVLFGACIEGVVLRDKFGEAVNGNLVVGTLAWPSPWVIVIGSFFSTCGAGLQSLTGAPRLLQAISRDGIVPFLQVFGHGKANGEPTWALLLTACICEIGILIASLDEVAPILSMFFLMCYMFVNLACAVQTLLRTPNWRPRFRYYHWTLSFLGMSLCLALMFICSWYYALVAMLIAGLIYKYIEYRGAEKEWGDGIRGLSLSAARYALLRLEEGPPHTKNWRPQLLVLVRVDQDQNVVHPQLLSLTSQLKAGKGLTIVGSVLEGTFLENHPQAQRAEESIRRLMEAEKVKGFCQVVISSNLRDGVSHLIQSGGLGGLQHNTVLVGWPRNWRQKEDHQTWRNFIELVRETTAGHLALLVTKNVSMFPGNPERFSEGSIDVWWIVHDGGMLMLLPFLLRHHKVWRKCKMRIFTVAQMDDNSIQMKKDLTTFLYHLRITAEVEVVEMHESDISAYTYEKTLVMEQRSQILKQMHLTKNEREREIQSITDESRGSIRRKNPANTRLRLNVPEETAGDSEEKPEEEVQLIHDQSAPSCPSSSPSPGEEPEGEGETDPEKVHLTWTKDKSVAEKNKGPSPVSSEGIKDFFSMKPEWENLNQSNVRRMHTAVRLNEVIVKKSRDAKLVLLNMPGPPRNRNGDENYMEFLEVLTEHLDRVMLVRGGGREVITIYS

Structure (SMILES)	B-score of Tl+ flux slope (higher = more flux/activation; lower = inhibition)
CCc1cc(-c2n[nH]c(=S)n2CC(C)C)cs1	8.35 (active)
Cn1c(CCC(=O)Nc2ccccc2F)nnc1SCC(=O)Nc1ccccc1Cl	-0.846 (inactive)
CC(=O)Nc1nc2ccccc2n1Cc1ccc(C)cc1	0.76 (inactive)
COC(=O)c1sccc1NC(=O)c1csc2c1CCCC2	-0.108 (inactive)
O=C(CNCc1cccs1)Nc1cc(S(=O)(=O)N2CCCC2)ccc1Cl	-3.68 (active)
Cc1ccc(SCc2c(C(=O)N/N=C/C3CC=CCC3)nnn2-c2nonc2N)cc1 (centres undefined)	-0.374 (inactive)
CCc1nnc(NC(=O)CSc2nc3c(c(=O)n2-c2ccccc2OC)SCC3)s1	-2.34 (inactive)
COC(=O)c1scc(C)c1NC(=O)CSc1ccc(Cl)cc1	-1.21 (inactive)
CCCCN1CCNC1=S	-0.472 (inactive)
O=C(Nc1ccccc1)c1cc2ccccc2[nH]1	-1.8 (inactive)
COc1ccc(CCNC(=O)C(=O)NCC2CCNCC2)cc1OC	0.52 (inactive)
N#CCc1ccc(OC(=O)c2cccnc2)cc1	0.815 (inactive)
CC(C)Cc1nnc(NC(=O)CCC(=O)Nc2ccc3cn[nH]c3c2)s1	0.683 (inactive)
CN(C)C(=O)c1nc2ccc(Cl)cn2c1CNCc1cccc(OC(F)(F)F)c1	-0.562 (inactive)
O=C(Nc1ccccc1)/C(=C/c1ccc([N+](=O)[O-])cc1)NC(=O)c1ccccc1	0.951 (inactive)
Cc1ccc(CN2CCN(Cc3ccc4ncccc4c3)CC2CCO)cc1 (centres undefined)	-0.182 (inactive)
Cn1cc(CCC(=O)NCc2ccc3c(c2)OCO3)c2ccccc21	-1.1 (inactive)

Structure (SMILES)	B-score of Tl+ flux slope (higher = more flux/activation; lower = inhibition)
COc1ccc(NC(=O)c2cn(-c3ccccc3)nc2SC)cc1	-1.58 (inactive)
O=[N+]([O-])c1ccc(N=Cc2c(O)ccc3ccccc23)cc1	-0.766 (inactive)
Cc1cc(C)nc(SCC(=O)N(C)C)n1	-0.609 (inactive)
COc1ccc(CNC(=O)CCn2cccc2)cc1	7.58 (active)
COc1ccccc1/C=C/C=N/n1c(-c2ccc(Cl)cc2Cl)n[nH]c1=S	11.5 (active)
CCOC(=O)NNC(=O)c1ccc(Cl)cc1	0.095 (inactive)
COc1cc(C(=O)Nc2nccs2)cc(OC)c1OC	0.128 (inactive)
S=c1[nH]nc(-c2ccncc2)n1/N=C/c1ccccc1Cl	1.47 (inactive)
O=C1/C(=C/c2cccs2)SC(=S)N1C1CCS(=O)(=O)C1 (centres undefined)	-0.225 (inactive)
COC(=O)/C=C(\Oc1ccccc1)C1(O)CCCCC1	0.292 (inactive)
CCOC(=O)C1=C(N)N2C(=O)C(C)SC2=C(C(=O)OCC)C1c1cc(OC)c(OC)c(OC)c1 (centres undefined)	-0.308 (inactive)
Cc1ccc(Nc2nnc(SCC(=O)c3cc4ccccc4o3)s2)cc1C	-8.65 (active)
COC(=O)c1cc(S(=O)(=O)N2CCC(C(N)=O)CC2)oc1C	0.506 (inactive)
Nc1nnn(CC(=O)N/N=C/c2ccc(O)cc2)n1	0.292 (inactive)
Cc1nn(C)c(C(=O)NNC(=S)NC2CCCCC2)c1Cl	-0.0757 (inactive)
CC1CCN(c2c(NCc3ccc(C(=O)NCc4ccccc4)cc3)c(=O)c2=O)CC1	-1.1 (inactive)
S=c1[nH]nc(CSCc2ccc(Cl)cc2Cl)n1-c1ccccc1	38.3 (active)
